Drawing on PubChem BioAssay (EPA / NIEHS), this text covers outcome and AC50 for 14 compounds.

For test [1], the target named is Androgen Receptor/SRC-1 Co-activator, AR (gene 367) (UniProt P10275). Kind of test: OT_AR_ARSRC1_0960: Odyssey Thera (OT) 16-hour HEK293T Protein-Complementation Assay for Androgen Receptor/SRC-1 Co-activator (AID 2283353).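 Also: actives raise the signal above DMSO so potency reflects increased AR and SRC-1 complex.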 A digest of the protocol:
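Interaction of AR with SRC-1 was followed by YFP fragment complementation in HEK293T cells after 16 h of dosing. Gain of nuclear-over-cytoplasmic 488 nm fluorescence against DMSO controls defined activity.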

The target in test [2] is Estrogen receptor beta (Homo sapiens) (UniProt Q92731). Briefly: OT_ER_ERbERb_0480: Odyssey Thera (OT) 8-hour HEK293T Protein-Complementation Assay for Estrogen Receptor-beta/-beta Homodimer (AID 2283357).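 Also: active means signal gain over DMSO baseline.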 Put shortly: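 Readout: increase in mean fluorescence intensity (nucleus for agonists; nucleus plus cytoplasm for antagonists) relative to DMSO, from a reporter-fragment complementation of human ER-beta LBD homodimer in HEK293T cells dosed 8 hours.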

The target of test [3] is human Thyroid Receptor Alpha (TRa), THRA (gene 7067) (UniProt P10827). Briefly: NVS_NR_hTRa_Antagonist: NovaScreen (NVS) Nuclear Receptor Binding Assay for human Thyroid Receptor Alpha Antagonism (TRa) (AID 2283362). A digest of the protocol:
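Chemicals were first screened in duplicate at 25 uM, then actives were retested in concentration series. Binding to the extracted receptor was measured 1 h after dosing by AlphaLISA chemiluminescence, with decreased signal versus DMSO scored as activity.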

Test [4] deals with Agonist Androgen Response Element (ARE), AR (gene 367) (UniProt P10275). Briefly: OT_AR_ARELUC_AG_1440: Odyssey Thera (OT) 24-hour CHO-K1 Luciferase Assay for Agonist Androgen Response Element (ARE) (AID 2283379). A digest of the protocol:
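Seed CHO-K1 cells; dose compounds for 24 h; add D-luciferin plus ATP in PBS; read luminescence. Signal increase relative to vehicle defines agonist activity, with at least 3 replicate wells per sample.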

The target of test [5] is Androgen Receptor/SRC-1 Co-activator, AR (gene 367) (UniProt P10275). Kind of test: OT_AR_ARSRC1_0480: Odyssey Thera (OT) 8-hour HEK293T Protein-Complementation Assay for Androgen Receptor/SRC-1 Co-activator (AID 2283354).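 Also: hits raise the complementation signal above DMSO so AC50 marks enhancers.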 Put shortly:
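HEK293T cells stably expressing AR and SRC-1 fused to split Venus YFP fragments via (Gly4Ser)2 linkers were read 8 h after compound dosing. Complementation was imaged at 488 and 635nm, and nuclear/cytoplasmic fluorescence ratio (488nm) was taken over ≥400 cells; gain-of-signal versus DMSO.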

Test [6] has as its target Nuclear receptor subfamily 1 group I member 2 (Homo sapiens) (UniProt O75469). Briefly: NVS_NR_hPXR: NovaScreen (NVS) Nuclear Receptor Binding Assay for human Pregnane X Receptor (PXR) (AID 2283365).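 Also: a drop in FRET signal versus DMSO baseline means the compound binds.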 Put shortly:
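Binding was measured by time-resolved fluorescence resonance energy transfer after a 2 h exposure of extracted human PXR protein without cells. Compounds were first tested at 25 uM in duplicate, with concentration series for actives; DMSO defined baseline.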

Test [7] addresses Peroxisome proliferator-activated receptor gamma (Homo sapiens) (UniProt P37231). Briefly: NVS_NR_hPPARg: NovaScreen (NVS) Nuclear Receptor Binding Assay for human Peroxisome Proliferator-activated Receptor gamma (PPARg) (AID 2283370). A digest of the protocol:
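Fluorescence polarization measures competitive binding to extracted PPARg in a cell-free format. Reading is taken at 2 h; activity is signal loss relative to DMSO. Screening at 25 uM in duplicate preceded confirmatory dose series.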

Test [8] concerns the target rat Mineralocorticoid Receptor (MR), Nr3c2 (gene 25672) (UniProt P22199). Briefly: NVS_NR_rMR: NovaScreen (NVS) Nuclear Receptor Binding Assay for rat Mineralocorticoid Receptor (MR) (AID 2283355). Put shortly:
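Cell-free radioligand binding to MR in adrenalectomized rat brain supernatant, scintillation counted 24 h after dosing. Loss of signal versus DMSO baseline marks displacement. Primary screen in duplicate at 25 uM; actives retested as concentration series.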

The next test addresses PGR (gene 5241) (UniProt P06401). Kind of test: NVS_NR_hPR: NovaScreen (NVS) Nuclear Receptor Binding Assay for human Progestron Receptor (PR) (AID 2283360).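 Also: active means loss of bound radioligand signal versus DMSO baseline.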 A digest of the protocol: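 T47D lysate; tritiated or iodinated radioligand; scintillation count at 18 h. DMSO = negative control/baseline. Primary: 25 uM, duplicate. Secondary: concentration series for actives.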
Test [9] concerns the target Glucocorticoid receptor (Homo sapiens) (UniProt P04150). Briefly: NVS_NR_hGR: NovaScreen (NVS) Nuclear Receptor Binding Assay for human Glucocorticoid Receptor (GR) (AID 2283363).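 Also: activity is loss of specific radioligand binding signal relative to DMSO.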 Put shortly: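 Cell-free radioligand binding with extracted receptor protein, read by filter-based scintillation counting 16 hours after dosing. Loss of specific signal versus DMSO baseline was scored. Primary screen ran in duplicate at 25 uM; actives were followed up in concentration series.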

In test [10] the target is human Peroxisome Proliferator-activated Receptor alpha (PPARa), PPARA (gene 5465) (UniProt Q07869). Briefly: NVS_NR_hPPARa: NovaScreen (NVS) Nuclear Receptor Binding Assay for human Peroxisome Proliferator-activated Receptor alpha (PPARa) (AID 2283359).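 Also: activity means loss of TR-FRET signal versus DMSO baseline.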 A digest of the protocol: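 Cell-free binding assay with extracted human protein, read by TR-FRET 1 h after chemical dosing. Loss of signal relative to DMSO baseline indicates binding. Primary screen used duplicate single concentration (25 uM); actives followed up in concentration series.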

The structures appear in SMILES notation. Inconclusive results are not listed. Calls of active or inactive are those of the source. The calls were made as follows: active = hit-call score of the fitted dose curve at least 0.9, where 1 is the maximum; inconclusive = response in the unintended direction; inactive = score below 0.9.

Chain of Estrogen receptor beta (Homo sapiens) (Q92731 whole entry, looked up, the tested form may be a part): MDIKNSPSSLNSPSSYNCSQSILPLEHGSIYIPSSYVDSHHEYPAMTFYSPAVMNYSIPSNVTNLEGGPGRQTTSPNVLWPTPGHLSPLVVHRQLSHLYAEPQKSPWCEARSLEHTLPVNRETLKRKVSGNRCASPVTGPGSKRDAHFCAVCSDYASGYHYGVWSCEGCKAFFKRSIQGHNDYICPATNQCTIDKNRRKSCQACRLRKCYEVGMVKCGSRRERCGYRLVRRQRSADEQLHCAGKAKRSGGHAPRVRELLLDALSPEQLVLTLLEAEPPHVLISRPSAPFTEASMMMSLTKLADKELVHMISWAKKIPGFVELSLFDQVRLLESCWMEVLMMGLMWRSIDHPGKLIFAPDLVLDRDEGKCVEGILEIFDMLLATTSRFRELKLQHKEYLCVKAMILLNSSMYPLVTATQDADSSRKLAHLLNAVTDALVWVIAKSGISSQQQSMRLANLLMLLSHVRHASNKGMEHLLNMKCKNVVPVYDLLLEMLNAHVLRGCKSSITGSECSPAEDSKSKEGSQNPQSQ
Chain of Agonist Androgen Response Element (ARE), AR (gene 367) (P10275 whole entry, looked up): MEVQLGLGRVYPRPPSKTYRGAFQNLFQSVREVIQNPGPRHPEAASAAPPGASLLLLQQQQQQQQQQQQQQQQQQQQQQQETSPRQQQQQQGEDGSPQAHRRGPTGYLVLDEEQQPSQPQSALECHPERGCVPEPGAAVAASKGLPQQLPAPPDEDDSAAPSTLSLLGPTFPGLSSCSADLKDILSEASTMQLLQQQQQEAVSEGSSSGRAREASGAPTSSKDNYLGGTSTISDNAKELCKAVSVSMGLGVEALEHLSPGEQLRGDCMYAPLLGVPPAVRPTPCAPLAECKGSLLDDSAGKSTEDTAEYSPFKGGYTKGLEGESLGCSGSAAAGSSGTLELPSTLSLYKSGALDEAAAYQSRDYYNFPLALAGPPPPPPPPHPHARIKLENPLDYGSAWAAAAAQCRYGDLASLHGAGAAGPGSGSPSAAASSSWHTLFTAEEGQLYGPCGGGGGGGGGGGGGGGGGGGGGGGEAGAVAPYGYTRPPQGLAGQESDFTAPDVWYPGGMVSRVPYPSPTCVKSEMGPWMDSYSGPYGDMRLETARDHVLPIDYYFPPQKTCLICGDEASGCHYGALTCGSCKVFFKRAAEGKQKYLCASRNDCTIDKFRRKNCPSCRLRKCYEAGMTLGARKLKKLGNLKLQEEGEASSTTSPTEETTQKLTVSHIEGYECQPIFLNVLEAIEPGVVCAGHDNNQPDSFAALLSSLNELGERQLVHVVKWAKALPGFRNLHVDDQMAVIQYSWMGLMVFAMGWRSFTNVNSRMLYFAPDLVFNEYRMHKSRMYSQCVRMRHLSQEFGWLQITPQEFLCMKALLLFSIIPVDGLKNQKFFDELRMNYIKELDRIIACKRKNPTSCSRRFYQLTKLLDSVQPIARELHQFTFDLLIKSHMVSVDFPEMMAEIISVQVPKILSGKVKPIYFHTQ
Chain of Androgen Receptor/SRC-1 Co-activator, AR (gene 367) (P10275 whole entry, looked up, the tested form may be a part): as the sequence (P10275 whole entry, looked up) above
Chain of Nuclear receptor subfamily 1 group I member 2 (Homo sapiens) (O75469 whole entry, looked up): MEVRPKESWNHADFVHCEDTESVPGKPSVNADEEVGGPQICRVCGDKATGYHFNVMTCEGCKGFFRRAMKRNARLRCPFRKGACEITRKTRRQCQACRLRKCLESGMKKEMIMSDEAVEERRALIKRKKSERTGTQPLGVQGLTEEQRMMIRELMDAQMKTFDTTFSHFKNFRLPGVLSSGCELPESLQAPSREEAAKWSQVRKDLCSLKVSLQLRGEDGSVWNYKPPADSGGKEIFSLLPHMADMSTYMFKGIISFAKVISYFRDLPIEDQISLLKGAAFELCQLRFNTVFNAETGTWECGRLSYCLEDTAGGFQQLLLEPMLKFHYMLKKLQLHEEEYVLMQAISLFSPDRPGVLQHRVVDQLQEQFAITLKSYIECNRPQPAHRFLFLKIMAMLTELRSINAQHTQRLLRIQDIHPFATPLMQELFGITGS
Chain of human Peroxisome Proliferator-activated Receptor alpha (PPARa), PPARA (gene 5465) (Q07869 whole entry, looked up): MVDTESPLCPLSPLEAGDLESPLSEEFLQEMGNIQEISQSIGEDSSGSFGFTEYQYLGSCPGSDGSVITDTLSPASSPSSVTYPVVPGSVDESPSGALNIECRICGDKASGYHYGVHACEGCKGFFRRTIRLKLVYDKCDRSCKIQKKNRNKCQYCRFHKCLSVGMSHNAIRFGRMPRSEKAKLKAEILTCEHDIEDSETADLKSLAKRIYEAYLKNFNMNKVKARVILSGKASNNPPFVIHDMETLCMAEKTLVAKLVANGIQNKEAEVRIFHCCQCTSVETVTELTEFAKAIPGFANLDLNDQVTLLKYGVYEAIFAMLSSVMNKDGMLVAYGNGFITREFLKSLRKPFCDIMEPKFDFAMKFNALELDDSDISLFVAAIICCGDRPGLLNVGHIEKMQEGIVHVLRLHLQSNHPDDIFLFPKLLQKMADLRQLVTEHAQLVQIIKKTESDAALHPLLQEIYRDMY
Chain of PGR (gene 5241) (P06401 whole entry, looked up): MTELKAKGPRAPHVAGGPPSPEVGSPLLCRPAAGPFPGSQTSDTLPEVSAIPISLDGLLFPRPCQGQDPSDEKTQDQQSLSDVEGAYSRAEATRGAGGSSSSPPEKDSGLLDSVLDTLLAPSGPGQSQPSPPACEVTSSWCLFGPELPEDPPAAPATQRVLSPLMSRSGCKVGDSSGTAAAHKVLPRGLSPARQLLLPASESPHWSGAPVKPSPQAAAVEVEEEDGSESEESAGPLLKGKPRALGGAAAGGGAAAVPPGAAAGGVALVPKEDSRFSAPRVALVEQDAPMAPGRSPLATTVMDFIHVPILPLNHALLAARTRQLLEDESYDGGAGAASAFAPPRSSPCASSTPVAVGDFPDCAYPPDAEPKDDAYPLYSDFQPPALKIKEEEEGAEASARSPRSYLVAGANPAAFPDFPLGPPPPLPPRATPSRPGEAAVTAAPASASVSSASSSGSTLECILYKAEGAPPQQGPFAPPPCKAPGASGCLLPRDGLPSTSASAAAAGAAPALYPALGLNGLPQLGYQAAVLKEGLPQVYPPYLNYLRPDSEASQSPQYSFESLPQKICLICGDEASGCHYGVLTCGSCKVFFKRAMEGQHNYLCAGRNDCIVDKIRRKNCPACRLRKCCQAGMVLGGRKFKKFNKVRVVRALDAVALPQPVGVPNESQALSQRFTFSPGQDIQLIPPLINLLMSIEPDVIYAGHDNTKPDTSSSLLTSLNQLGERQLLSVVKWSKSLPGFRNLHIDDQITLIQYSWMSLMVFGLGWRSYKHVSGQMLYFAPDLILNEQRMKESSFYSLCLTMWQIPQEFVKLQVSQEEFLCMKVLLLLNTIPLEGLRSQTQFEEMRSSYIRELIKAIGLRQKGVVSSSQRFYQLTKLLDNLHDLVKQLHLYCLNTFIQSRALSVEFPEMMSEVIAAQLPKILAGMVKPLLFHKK
Chain of Peroxisome proliferator-activated receptor gamma (Homo sapiens) (P37231 whole entry, looked up): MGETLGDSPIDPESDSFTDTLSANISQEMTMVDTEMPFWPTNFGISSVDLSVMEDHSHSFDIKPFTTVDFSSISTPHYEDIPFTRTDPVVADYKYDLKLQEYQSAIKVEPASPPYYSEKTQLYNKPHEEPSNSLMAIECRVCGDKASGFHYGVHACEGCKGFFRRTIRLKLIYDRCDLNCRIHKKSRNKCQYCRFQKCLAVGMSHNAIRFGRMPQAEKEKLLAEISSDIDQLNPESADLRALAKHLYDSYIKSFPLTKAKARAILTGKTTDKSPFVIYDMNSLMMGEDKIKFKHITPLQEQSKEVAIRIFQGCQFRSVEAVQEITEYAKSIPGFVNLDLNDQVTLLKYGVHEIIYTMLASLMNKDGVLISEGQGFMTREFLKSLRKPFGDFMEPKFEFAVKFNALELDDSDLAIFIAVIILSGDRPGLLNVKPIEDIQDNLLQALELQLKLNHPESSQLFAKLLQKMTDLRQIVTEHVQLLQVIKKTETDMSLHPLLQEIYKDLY
Chain of human Thyroid Receptor Alpha (TRa), THRA (gene 7067) (P10827 whole entry, looked up): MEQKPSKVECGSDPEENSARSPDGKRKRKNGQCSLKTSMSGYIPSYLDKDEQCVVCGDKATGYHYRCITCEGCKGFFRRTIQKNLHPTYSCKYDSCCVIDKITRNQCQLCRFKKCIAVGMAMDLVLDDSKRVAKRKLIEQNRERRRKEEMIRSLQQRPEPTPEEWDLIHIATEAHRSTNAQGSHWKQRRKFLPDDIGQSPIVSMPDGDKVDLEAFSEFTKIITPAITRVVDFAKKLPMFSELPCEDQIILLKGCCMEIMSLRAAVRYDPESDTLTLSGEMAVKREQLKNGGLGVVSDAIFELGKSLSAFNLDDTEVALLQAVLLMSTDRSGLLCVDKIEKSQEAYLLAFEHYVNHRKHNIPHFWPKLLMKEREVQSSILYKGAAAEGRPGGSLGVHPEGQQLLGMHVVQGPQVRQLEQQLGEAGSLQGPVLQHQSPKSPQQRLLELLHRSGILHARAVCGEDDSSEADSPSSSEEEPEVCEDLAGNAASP

For `COc1ccc(O)cc1`, the result in [1], in test [2], in [3] and in [4] was inactive.

As to `C=CC(C)(O)CCC=C(C)CCC=C(C)C` (stereo unspecified), the outcome in test [2] was inactive.

As for `O=c1cc(-c2ccccc2)oc2cc(O)cc(O)c12`, the compound was called inactive in test [1], in [5], in test [6] and in [4]. In test [2], the half-maximal activity concentration (AC50) is 7.09 µM (active).

As to `C[Si](O[Si](C)(C)C)O[Si](C)(C)C`, the outcome in test [1], in test [2] and in test [4] was inactive.

With `O=C[C@@H](O)[C@H](O)[C@H](O)CO`, the outcome in test [1], in [2] and in [7] was inactive. In test [4], the concentration at half-maximal activity (AC50) is 1.26 µM (active).

As to `CCCCCCCCCCCCCCCCCC(=O)OCC(CC)CCCC` (stereo unspecified), in test [2], the compound was classed as inactive.

Take `CCCC/C=C\CCCCCCCCCC=O`: the outcome in test [2], in test [6] and in [7] was inactive.

For `C#C[C@]1(O)CC[C@H]2[C@@H]3CCC4=Cc5oncc5C[C@]4(C)[C@H]3CC[C@@]21C`, the compound was called inactive in [8]. For the same compound, the AC50 in the test with PGR (gene 5241) was 41.5 µM (active); in test [9], 0.319 µM (active).

Turning to `CCCCCOC(=O)CCC`, the outcome in [2] and in test [10] was inactive.

In the case of `COc1c(Cl)c(Cl)c(Cl)c(Cl)c1Cl`, the AC50 in test [2] is 41.8 µM (active). Moreover, in test [6], the call was inactive.

With `CCCCCCCCCCN`, the outcome in test [2] was inactive.

With `CCN(CC)c1ccc(C(=C2C=CC(=[N+](CC)CC)C=C2)c2ccc(S(=O)(=O)O)cc2S(=O)(=O)[O-])cc1`, the outcome in test [1], in test [5], in [2] and in [4] was inactive. Besides, in test [3], the AC50 was 8.03 µM (active).

As for `COc1cc(C(C)(C)C)c(O)c(C(C)(C)C)c1`, the outcome in test [10] was inactive.

Consider `CN(CCOc1ccc(CC2SC(=O)NC2=O)cc1)c1ccccn1` (stereo unspecified), for which, in the test with PGR (gene 5241), the compound was classed as inactive.
